GalR3 antagonist: human GalR3 antagonism | O60755 | HEK293 GalR3-CNG cAMP membrane potential fluorescence; galR3 body fused to GalR1 C-terminus | inhibition, % at 3 µM | 360,000 compounds, 0.44% hits | AID 651719;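 active = inhibition above the screen-wide average plus 3 SD, cut at about 13% in these data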;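 also: forskolin and galanin both at EC90 stimulate the cells; cAMP rise reported by CNG channel membrane potential dye signal; 0% = forskolin plus galanin with DMSO and 100% = forskolin alone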
NCOA1 inh: inhibitors of human steroid receptor coactivator 1 (SRC1). Q15788. AID 588354. 360,000 compounds, 0.12% hits. inhibition, % at 3.6 µM. HEK293 GAL4-SRC1 luciferase reporter, luminescence;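 active = inhibition above the campaign mean plus 3 SD, with each screening campaign given its own cutoff, cut at about 60% in these data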;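 also: 0% = DMSO treated cells and 100% = gossypol at 36 µM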
COUP-TFII inh: NR2F2 (human) inhibition, primary screen; P24468; HEK293T NGFI-A luciferase reporter, luminescence; inhibition, % at 8.6 µM; 370,000 compounds, 0.7% hits;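 active = inhibition above a per-plate cutoff, mean inhibition of test wells between control levels plus 3 SD, cut at about 38% in these data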;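 also: cells cotransfected with COUP-TFII expression vector driving the NGFI-A reporter; 0% = median of COUP-TF2 test wells and 100% = reporter-only cells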
NCOA3 inh: inhibitors of human steroid receptor coactivator 3 (SRC3). Q9Y6Q9. inhibition, % at 3.6 µM. 360,000 compounds, 0.17% hits. HEK293 GAL4-SRC3 luciferase reporter, luminescence;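 active = inhibition above a per-campaign cutoff, the mean of all compounds plus 3 SD, cut at about 60% in these data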;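 also: 0% = DMSO-treated cells and 100% = gossypol-treated cells at 36 µM; higher means less SRC3-driven luciferase light from the GAL4 reporter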
NR5A2 inv ag: NR5A2 inverse agonism in reporter assay; HEK293T StAR-luciferase reporter, LRH-1 transfected, 24 h; inhibition, % at 3.6 µM; 360,000 compounds, 0.13% hits; O00482;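 active = inhibition above the mean inhibition of all tested compounds plus 3 SD, cut at about 73% in these data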;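 also: 0% = DMSO wells and 100% = reporter-only cells lacking LRH-1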
NCOA2 inhibitor: human SRC2 (NCOA2) inhibition | Q15596 | HEK293 GAL4-SRC2 luciferase reporter, luminescence | inhibition, % at 9 µM | 370,000 compounds, 0.17% hits;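 active = inhibition above the mean inhibition of all tested compounds plus 3 SD, set per campaign, cut at about 52% in these data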;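 also: 0% = DMSO treated cells and 100% = cells given Gossypol at 36 µM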
Gal4-VP16 ctr: VP16 inhibition counter-screen for COUP-TFII. shares compounds with COUP-TFII inh. HEK293 Gal4-VP16 luciferase reporter, luminescence. 2,500 compounds, 25% hits. inhibition, % at 8.5 µM. AID 687007; in the data active = inhibition above about 13%
COUP-TFII conf: COUP-TFII (NR2F2) inhibition, confirmation assay; AID 687008; 2,500 compounds, 45% hits; HEK293 NGFI-A luciferase reporter, luminescence; shares compounds with COUP-TFII inh; inhibition, % at 8.5 µM;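 active = mean inhibition over three repeats above a set limit taken from the earlier primary screen, cut at about 38% in these data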;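 also: 100% = cells given the luciferase reporter alone without the COUP-TF2 vector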
The depositor's hits bear a star; . = no result given. Sampled rows, rich in hits. Any-hit rate of the full collection: about 1.1%.

SMILES | GalR3 antagonist | NCOA1 inh | COUP-TFII inh | NCOA3 inh | NR5A2 inv ag | NCOA2 inhibitor | Gal4-VP16 ctr | COUP-TFII conf
C#CCNC(=O)C[C@H]1C[C@@]2(C(=O)OC)C(=C[C@H](C(C)C)O[C@@H]2C2CC2)N(CCCCCCCC)C1=O | . | . | 19 | . | . | -4 | . | .
COc1ccc(CCNc2nc(C)nc3c2oc2ccccc23)cc1OC | -3 | 13 | 40* | 13 | 11 | 5 | 0 | 27
Cc1nc2c(-c3ccc(F)cc3)cnn2c(N)c1-c1ccc(F)cc1 | -11 | 1 | 47* | 38 | 28 | -31 | -89 | 18
CCOC(=O)C1=C(C)NC2=C(C(=O)c3ccccc32)C1c1cccc2ccccc12 (stereo not drawn) | -3 | -3 | 9 | -10 | -4 | 10 | . | .
Cc1ccc(Cn2ncc3c(N4CCN(c5ccc(C)cc5)CC4)ncnc32)cc1 | -4 | -5 | 13 | -11 | 2 | 5 | . | .
Cc1ccc(-c2c[n+]3c(n2-c2ccccc2)SCC3)cc1 | 0 | 22 | 65* | 42 | 29 | 14 | 0 | 25
C=C1CC2(OC1=O)c1ccccc1CCc1ccccc12 | -9 | -61 | 39* | 20 | 25 | 46 | 17* | 29
FCCCOc1ccc(-c2nccc(-c3ccccn3)n2)cc1 | -5 | -23 | 8 | -6 | -35 | 4 | . | .
COc1ccc(-c2cc(C)no2)cc1S(=O)(=O)N1CCCCC1 | -5 | 8 | 3 | 15 | 20 | -17 | . | .
CCCCCCCC(=O)N[C@H]1CC[C@@]23CCCN2C(=O)CCC[C@H]3[C@H]1CCC | . | . | 7 | . | . | . | . | .
COc1cccc2c(NCc3ccccc3)nc(-n3c(N)nc4ccccc43)nc12 | . | . | 100* | . | . | . | 49* | 18
Cc1cccc(NC(=O)CSc2nc3ccccc3c(=O)n2C)c1 | -10 | 18 | 41* | 3 | -3 | 19 | 6 | 31
CC(=O)Nc1ccc(SCC(=O)c2cc(C)n(-c3ccccc3)c2C)cc1 | 0 | 38 | 54* | 47 | 8 | 26 | 23* | 40*
CN(C)CCCNC(=O)C[C@@H]1CC[C@@H]2[C@H](COc3ccc(NC(=O)c4cccc(F)c4)cc3C(=O)N2C)O1 | . | . | -21 | . | . | -31 | . | .
CCC(=O)N1CCCc2cc(S(=O)(=O)N3CCN(c4ccccc4F)CC3)ccc21 | . | 13 | 50* | 0 | 13 | 18 | -3 | 13
COCc1cn([C@H]2C[C@@H]3O[C@H](CO)CC[C@@H]3O[C@@H]2CCc2ccc(-c3ccc(OC)cc3)cc2)nn1 | . | . | 11 | . | . | -10 | . | .
COc1ccc(-c2nc(N3CCCCCC3)sc2C(=O)c2ccccc2)cc1 | -2 | -9 | 58* | 6 | -4 | -35 | -11 | -2
Cc1ccc(S(=O)(=O)N(CC(=O)NC2CCC(C)CC2)c2cc(C)cc(C)c2)cc1 (stereo not drawn) | . | . | -13 | . | . | -53 | . | .
O=C(Nc1ccc(S(=O)(=O)N2CCOCC2)cc1)c1ccc(F)cc1 | -5 | 5 | 1 | 5 | -17 | -14 | . | .
CC(C)(C)OC(=O)N1CCC[C@@H]1C(=O)N1CCC[C@@H]1C(=O)NCc1ccccc1 | -6 | . | 1 | . | . | -4 | . | .
N#Cc1ccc(Cl)cc1NC(=O)CN1C(=O)C(=O)N(CCC2=CCCCC2)C1=O | -7 | -11 | 13 | 0 | 2 | -2 | . | .
CCOC(=O)Oc1c(OC)cc(C(=O)O[C@@H]2C[C@@H]3CN4CCc5c([nH]c6cc(OC)ccc56)[C@H]4C[C@@H]3[C@H](C(=O)OC)[C@H]2OC)cc1OC | 0 | 16 | 50* | 18 | -5 | 6 | -12 | 43*
O=C(/C=C/c1ccc(Cl)cc1)Nc1ccc(CN2CCOCC2)cc1 | 0 | -14 | 57* | 14 | 11 | -49 | -3 | 32
CCc1ccc(-c2nnn(CCC(=O)OC)n2)cc1 | -5 | 27 | 57* | 26 | 23 | 76* | 60* | 50*
Cc1ccc(-n2nc3c(=O)n(C(C)C(=O)NCCCc4ccccc4)nc(C)c3c2C)cc1 (stereo not drawn) | -9 | 12 | 55* | 27 | 3 | 24 | -2 | 45*
SMILES | GalR3 antagonist | NCOA1 inh | COUP-TFII inh | NCOA3 inh | NR5A2 inv ag | NCOA2 inhibitor | Gal4-VP16 ctr | COUP-TFII conf
COC1=CC(=O)c2nc(Cl)ccc2C1=O | -10 | 64* | 38* | 59 | 76* | 49 | 35* | 26
COc1ccc(CN(C)C(=O)c2cccc(S(=O)(=O)N3CCN(c4ccccc4)CC3)c2)c(OC)c1OC | -6 | 13 | 41* | 14 | 13 | 5 | 8 | 37
Oc1cc(O)cc(-c2cc3ccc(O)cc3o2)c1 | -5 | -46 | -7 | -28 | -45 | -8 | . | .
O=c1ccn([C@@H]2O[C@H](CNCc3ccc(-c4cc(C(F)(F)F)ccc4Cl)o3)[C@@H](O)[C@H]2O)c(=O)[nH]1 | 2 | 4 | -5 | -3 | -9 | -22 | . | .
CC(C)(C)c1ccc(C(=O)NCCOc2ccccc2)cc1 | -5 | 18 | 36 | 11 | -14 | -8 | . | .
O=C1CCCC2=C1[C@@]1(O[C@H]3C=CC=CN23)C(=O)N(c2ccccc2)c2ccccc21 | -4 | . | 14 | . | . | 19 | . | .
CNc1nc(-c2ccc(OC)cc2)c(-c2ccc(OC)cc2)s1 | -3 | 10 | 41* | 2 | -2 | 3 | -17 | -13
COc1cc(/C=C/c2ccc3c([N+](=O)[O-])cccc3n2)ccc1OCC(=O)O | 3 | -4 | 30 | 1 | 5 | -5 | . | .
O=C(CSc1nc2ccccc2o1)Nc1nc2c(s1)CCCC2 | -1 | 21 | 52* | 28 | 29 | 12 | -44 | 36
COC(=O)c1ccc(-c2ccc3c(c2)[C@]2(CCC[C@@H](O)[C@@H]2NC(=O)CCc2ccccc2)C(=O)N3Cc2ccccc2)cc1 | . | . | 10 | . | . | -26 | . | .
COC(=O)C1CN(Cc2ccc(C)cc2)CCS(=O)(=O)N1Cc1cn(Cc2ccc(OC)cc2)nn1 (stereo not drawn) | . | . | 3 | . | . | 12 | . | .
Cc1ccc2[nH]c3c(NCc4ccco4)ncnc3c2c1 | -8 | -41 | 47* | -22 | -61 | -2 | -139 | -24
CC(=O)c1ccc(N2CCN(c3ccc(S(=O)(=O)NCCCN(C)C)cc3[N+](=O)[O-])CC2)cc1 | -9 | 13 | 22 | 23 | -1 | 18 | . | .
CCC(C)Nc1nc(-c2ccccn2)nc2ccccc12 (stereo not drawn) | -2 | 19 | 38* | 64* | 81* | 18 | -12 | 3
Cc1cc(C(=O)CN2C(=O)c3ccccc3S2(=O)=O)c(C)n1C(C)C | -1 | 47 | 63* | 40 | 38 | 58* | 49* | 63*
Cc1cccc(NS(=O)(=O)c2ccc(NC(=O)N3CCCCC3)cc2)c1 | 2 | 13 | 48* | 30 | 23 | 20 | 2 | 16

Bioassay records (PubChem BioAssay)
